# Experimental data as given in the supplement of paper PMC10681739.
# Assays:
# RUNX1 [1] = target: RUNX1 (UniProt Q01196); assay: RUNX1 binding intensity (PBM fluorescence), RUNX1 alone (arbitrary fluorescence units); higher = stronger binding; conditions: RUNX1 concentration 2 nM; ETS1 concentration 0 nM
# Experimental: (§1)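 Cooperative gcPBM on 36-bp genomic probes with neighbouring ETS1 and RUNX1 sites. Recombinant human RUNX1 (2 nM) was incubated alone or with ETS1 (25 nM) and detected with anti-RUNX1 antibody plus Alexa488 secondary. Values are medians over 4 replicate spots; the RUNX1+ETS1 data were normalised to the RUNX1-only data. The probes sit in constant array flanks that are not printed.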
# ETS1 = target: T1, ETS1 (UniProt P14921); assay: ETS1 binding intensity (PBM fluorescence) in presence of RUNX1, normalised to ETS1-only experiment (arbitrary fluorescence units); higher = stronger binding; conditions: ETS1 concentration 1 nM; RUNX1 concentration 25 nM
# T1 sequence: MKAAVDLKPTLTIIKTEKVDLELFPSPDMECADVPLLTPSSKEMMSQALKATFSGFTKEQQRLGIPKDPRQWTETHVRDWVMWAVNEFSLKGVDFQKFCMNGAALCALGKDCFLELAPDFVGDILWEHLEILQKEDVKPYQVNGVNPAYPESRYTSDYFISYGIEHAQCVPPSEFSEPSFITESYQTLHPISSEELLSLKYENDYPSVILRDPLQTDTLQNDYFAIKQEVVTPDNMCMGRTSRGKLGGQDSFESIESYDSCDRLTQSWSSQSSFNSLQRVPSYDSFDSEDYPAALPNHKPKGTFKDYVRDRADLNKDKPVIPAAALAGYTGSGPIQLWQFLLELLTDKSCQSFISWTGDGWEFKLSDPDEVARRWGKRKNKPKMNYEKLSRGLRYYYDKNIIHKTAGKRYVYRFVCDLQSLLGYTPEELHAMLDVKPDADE
# RUNX1 [2] = target: RUNX1 (UniProt Q01196); assay: RUNX1 binding intensity (PBM fluorescence) in presence of ETS1, normalised to RUNX1-only experiment (arbitrary fluorescence units); higher = stronger binding; conditions: RUNX1 concentration 2 nM; ETS1 concentration 25 nM
# Experimental: as §1
# 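Wherever RUNX1 binding intensity (PBM fluorescence) in presence of ETS1, normalised to RUNX1-only experiment is given: Full-length recombinant human ETS1 or RUNX1 bound to double-stranded 36-bp genomic probes on microarrays, detected by protein-specific primary antibody and Alexa488 secondary, spot fluorescence as median of four replicate spots.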
# 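Wherever RUNX1 binding intensity (PBM fluorescence), RUNX1 alone is given: Full-length recombinant human RUNX1 bound to double-stranded 36-bp genomic probes on a high-density microarray, scored as Alexa488 fluorescence per spot via anti-RUNX1 antibody, median of four replicate spots.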
# RUNX1, sequence (Q01196 whole entry): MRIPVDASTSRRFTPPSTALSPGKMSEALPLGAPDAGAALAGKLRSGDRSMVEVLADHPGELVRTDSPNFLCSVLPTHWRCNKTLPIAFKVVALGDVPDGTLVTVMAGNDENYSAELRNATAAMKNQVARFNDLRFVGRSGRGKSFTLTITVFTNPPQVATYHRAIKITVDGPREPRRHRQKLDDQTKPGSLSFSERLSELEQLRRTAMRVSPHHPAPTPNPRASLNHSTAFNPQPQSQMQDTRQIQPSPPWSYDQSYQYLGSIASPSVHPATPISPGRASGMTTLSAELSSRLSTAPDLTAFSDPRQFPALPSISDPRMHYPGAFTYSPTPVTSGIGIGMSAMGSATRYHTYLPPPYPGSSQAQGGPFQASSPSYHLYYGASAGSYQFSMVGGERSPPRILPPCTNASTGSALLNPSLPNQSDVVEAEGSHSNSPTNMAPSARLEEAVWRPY
Sequence,RUNX1 binding intensity (RUNX1 [1]),ETS1 binding intensity (ETS1),RUNX1 binding intensity (RUNX1 [2])
AATATCCTGTATGTCATGCTTAAAAAGCCACAAAAC,875,1070,2050
ACTGAAAACAGCACAGGATGTGGTCTGCCAGGTGCC,752,10100,1440
TGACGGCAGGCAGGATGTGGTGAGACAAATCCACTC,904,8840,2660
CGCCGCTCAACTTCCGGCAACCACAGCTCTCTCTGA,1070,3870,3150
CGGGGGCCAGGCTTCCTGTGGTGGGAGCGGCAGGCC,830,477,1350
ACACAGAGAGTGAGAGGAAGTGGTTTAGAGATGAGA,769,3210,1050
CAGGTGTTCAGGAAACAAAACCACAGACTTTTTCAC,4690,2370,6800
CACTGCGGAAGCAGTGTAGAGAGGTGGTTATCAGTG,784,680,921
TCATATCCGGCAGGAATGGGTTTTGTGGCTTTGTGC,1670,1400,3620
GACTGCACTTCCTCTGCTTCGAGGTCGGTGGTTAGC,874,653,1450
TGCACCCGCCACTTCCGCATCGAACCGCCGCTTCAA,1030,1140,3470
ATGGGTACAGGATTTCCTTTTGTGGTGATGAAAATG,913,1030,1200
GCACGCCATCGAGGAAGTGGGTTTACTGTGTATTTC,723,1110,934
CTTAGCGGAAGAGGCGTGACCCAGGCGTACCGCAGG,804,1320,870
ACCCACCCGGAAGTCCTCCTGGCCCACAAGCTCCGC,992,2270,1630
ACCGGATGCCGGGGCACCGCCAGATGTGGCCACGAG,746,1730,941
TGTCTCATTTCCTGTAGGTAACAGGCACCACAATAG,968,1470,1780
CCGCGCACCCGGAACTACCTCCCGACCCGCATCCCC,1290,592,1440
CCGCGCCGCTTCCTCCAGACACCGCAAGGGGGTGCT,893,446,1660
CGGTTCCGGCGCCTGAAGTTTTAGCTGCGGTGGCGG,794,676,1720
